# Experimental data as given in PubChem BioAssay (NCI).
# Compounds without any hit were thinned out: in the full panel of roughly 83,000, 20% have a hit.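 Percent growth is the endpoint: 0 to 100 indicates growth inhibition (40 means 60% inhibition), 0 means no net growth, and negative values indicate cell death.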 A number with no mark means an inactive call. The source made the active and inactive calls. The calls were made as follows: active = growth percent below 10; inactive = the rest.
# Experiments:
# Assay in all cases: NCI-60 one-dose screen, 48 h (100 = growth as untreated, 0 = no growth, -100 = all killed)
# Conditions in all cases: 10 µM unless noted
# NCI-H23 lung = system: NCI-H23 lung
# NCI-H226 lung = system: NCI-H226 lung
# NCI-H322M lung = system: NCI-H322M lung
# HOP-62 NSCLC = system: HOP-62 NSCLC
# NCI-H460 lung = system: NCI-H460 lung
# HOP-92 NSCLC = system: HOP-92 NSCLC
# NCI-H522 lung = system: NCI-H522 lung
# A549/ATCC NSCLC = system: A549/ATCC NSCLC
# 786-0 renal = system: 786-0 renal
# COLO 205 colon = system: COLO 205 colon
Compound,growth (NCI-H23 lung),growth (NCI-H226 lung),growth (NCI-H322M lung),growth (HOP-62 NSCLC),growth (NCI-H460 lung),growth (HOP-92 NSCLC),growth (NCI-H522 lung),growth (A549/ATCC NSCLC),growth (786-0 renal),growth (COLO 205 colon)
CC(C)=C[C@@H]1c2c(c3ccccc3n(C)c2=O)O[C@H]2c3c(c4ccccc4n(C)c3=O)OC(C)(C)[C@@H]12,99.6%,101%,112%,115%,75.3%,-4.59% (active),53.4%,89.3%,93.5%,95.3%
CC(CN1CCCCC1)C(=O)c1ccccc1 (stereo not given),101%,103%,102%,103%,105%,79%,-57.1% (active),98%,105%,108%
C=C1C(=O)O[C@H]2[C@H]1CC/C(COC(=O)C(=O)c1c[nH]c3ccc(OC)cc13)=C\CC[C@@]1(C)O[C@@H]21,-28.1% (active),-68.3% (active),-70.5% (active),-71.3% (active),-53.9% (active),-77.2% (active),-61.3% (active),-62.7% (active),-91% (active),-68.6% (active)
O=C(CSc1nnc(-c2ccc(NC(=O)c3cccnc3)cc2)o1)N[C@@H](Cc1ccc(O)cc1)C(=O)O,108%,102%,99.8%,98%,111%,96.3%,91%,104%,99.6%,101%
CC1=C(SCCC(=O)OC(C[Se]C2=C(C)C(=O)c3ccccc3C2=O)C(=O)NCCCCCC(=O)OCc2ccccc2)C(=O)c2ccccc2C1=O (stereo not given),15.2%,93.4%,8.06% (active),12.8%,10.9%,58.4%,20.7%,22.2%,40.1%,40%
COc1ccc(-c2nc3c(c(=O)n2C(C)=O)C(c2ccc(Cl)cc2)c2sc4c(Cl)cccc4c2O3)cc1 (stereo not given),3.67% (active),15.8%,-5.66% (active),-5.72% (active),-10.8% (active),-15.7% (active),-45.6% (active),-55% (active),-50.1% (active),-62.3% (active)
COc1cc(CCC[P+](c2ccccc2)(c2ccccc2)c2ccccc2)cc2c1OCO2,19.1%,55.5%,79.4%,92.3%,37.9%,25.3%,13.2%,73.2%,63.9%,3.37% (active)
COc1cccc2c1C(=O)c1c(O)c3c(c(O)c1C2=O)CC(O)(/C(C)=N/NC(=O)CCCCC(=O)N/N=C(\C)C1(O)Cc2c(O)c4c(c(O)c2C(OC2CC(N)C(O)C(C)O2)C1)C(=O)c1c(OC)cccc1C4=O)CC3OC1CC(N)C(O)C(C)O1 (stereo not given),-31.9% [5 µM] (active),-56.1% [5 µM] (active),-10.2% [5 µM] (active),-1.23% [5 µM] (active),-10.2% [5 µM] (active),-50.7% [5 µM] (active),-57.7% [5 µM] (active),-22% [5 µM] (active),4.75% [5 µM] (active),-91.9% [5 µM] (active)
O=[N+]([O-])c1ccc(OCCO)cc1,99.6%,99.7%,104%,101%,108%,81.2%,102%,105%,109%,107%
O=c1ssc(Cl)c1-c1ccccc1,99.5%,99.1%,105%,98.1%,99%,72.5%,112%,106%,107%,85.1%
O=C(COc1ccc(/C=C2\Oc3ccccc3C2=O)cc1)Nc1nc2ccccc2s1,48.5%,98.4%,118%,73.8%,111%,-90.4% (active),-79.9% (active),68.3%,49%,91.5%
Cc1cc(NCc2cc(Nc3ccnc4cc(Cl)ccc34)ccc2F)nc(N2CCN(c3ccccc3)CC2)n1,62.8%,55.4%,74.1%,62%,44.9%,20.6%,45.6%,50.6%,64.8%,13.6%
COc1ccc(/C=N\NC(=O)c2cc(-c3ccc(Br)cc3)n(-c3ccc(S(N)(=O)=O)cc3)n2)cc1,71.7%,77.8%,63.1%,48%,38.5%,46.8%,18.9%,52.1%,66.9%,62.2%
Cc1nn(-c2ccccc2)c(Cl)c1/C=C(/NC(=O)c1ccccc1)c1nc2ccccc2[nH]1,106%,108%,90.3%,99%,109%,82.6%,86.6%,90%,90.2%,83.6%
